Test results: PubChem BioAssay (NCATS)
Results filed as inconclusive are left out. The source made the active and inactive calls. Calls follow the shape of the dose curve; as a rule, active = well fitted curve in the direction sought with a large enough effect; inconclusive = small, poorly fitted or top-dose-only effect, or another doubt; inactive = no such curve, though single readings can be large; an effect the other way counts as inactive or inconclusive.

How the values were obtained:
[1] = qHTS of pediatric cancer cell lines to identify multiple opportunities for drug repurposing: Primary screen for TC32 cells (AID 1347089); also: nearly all actives have a fitted effect of over 60% in size
Summary of the method: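 qHTS, TC32, 48 h drug treatment, CellTiter-Glo luminescence as a proxy for metabolically active cells; primary top concentration 46 µM (MIPE 11-pt, NPC 8-pt); confirmatory 11-pt.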

[2] = qHTS of pediatric cancer cell lines to identify multiple opportunities for drug repurposing: Primary screen for DAOY cells (AID 1347090); also: series mostly up to about 46 µM; nearly all actives have a fitted effect of over 55% in size
Summary of the method: (§1)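 Cell viability, CellTiter-Glo luminescence; 500-1,000 cells/well, 8- or 11-point titration, 48 h compound exposure at 37 degrees C, 5% CO2. Controls: DMSO neutral, bortezomib 2.3 µM final as positive.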

[3] = qHTS of pediatric cancer cell lines to identify multiple opportunities for drug repurposing: Primary screen for SJ-GBM2 cells (AID 1347091)
Summary of the method: as §1

[4] = qHTS of pediatric cancer cell lines to identify multiple opportunities for drug repurposing: Primary screen for A673 cells (AID 1347092); also: nearly all actives have a fitted effect of over 45% in size
Summary of the method: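 Luminescence from CellTiter-Glo, taken after 15 min at room temperature, served as the proxy for metabolically active cells following 48 h treatment. Both potency and efficacy were taken from curves fitted to the titration data.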

[5] = qHTS of pediatric cancer cell lines to identify multiple opportunities for drug repurposing: Primary screen for SK-N-MC cells (AID 1347093); also: series mostly up to about 46 µM
Summary of the method: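 Metabolically active cells were quantified by ATP-dependent luminescence (CellTiter-Glo, 15 min at room temperature) following 48 h treatment. Cells had been plated at 500-1,000 per well and settled for 5 h beforehand.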

[6] = qHTS of pediatric cancer cell lines to identify multiple opportunities for drug repurposing: Primary screen for BT-37 cells (AID 1347094); also: potency is read from the fitted curve at half-maximal effect
Summary of the method: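 Plated cells (500-1,000 per well, growth media) were allowed to settle for 5 hours, treated with compound dilutions for 48 hours, then lysed with CellTiter-Glo for 15 min at room temperature before luminescence reading.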

Measured: Potency

CN1[C@@H]2CC[C@H]1CC(NC(=O)n1c(=O)[nH]c3ccccc31)C2 (some centres undefined)
inactive: all assays above

CC(=O)N(c1onc(C)c1C)S(=O)(=O)c1ccc(N)cc1
inactive: all assays above

CC(C)=CCC/C(C)=C/CC/C(C)=C/CCC(=O)OC/C=C(\C)CCC=C(C)C
inactive: all assays above

Cc1nc(C2CCCCC2)c(-c2ccc(S(N)(=O)=O)c(F)c2)o1
inactive: all assays above

CCOc1ccccc1OCC1CNCCO1 (centres undefined)
inactive: all assays above

N#Cc1cc(NC(=O)C(=O)O)c(Cl)c(NC(=O)C(=O)O)c1
inactive: all assays above

CC(=O)CC/C=C(\C)CC/C=C(\C)CC/C=C(\C)CCC=C(C)C
inactive: all assays above

CC1(C)O[C@@H]2C[C@H]3[C@@H]4C[C@H](F)C5=CC(=O)C=C[C@]5(C)[C@@]4(F)[C@@H](O)C[C@]3(C)[C@]2(C(=O)CO)O1
inactive: all assays above

O=C(O)C(=O)Nc1cccc(-c2nn[nH]n2)c1
inactive: all assays above

COc1cc(/C=C/C(N)=O)cc(OC)c1OC
active: [6] 1 nM
inactive: all other assays above

CCCCCCCC(=O)[O-].CCCCCCCC(=O)[O-].[Zn+2]
inactive: all assays above

N=C(N)c1ccc(OCCCOc2ccc(C(=N)N)cc2)cc1
inactive: all assays above

O=C(O)Cc1ccccc1Oc1ccc(Cl)cc1Cl
inactive: all assays above

Brc1ccccc1-c1ccccc1
inactive: all assays above
